TRPML1 agonist = activates the human TRPML1 channel. Q9GZU1. TRPML1-expressing cells, Ca2+ dye fluorescence, FDSS. activation, % (no concentration beside the values). 0.12% of 410,000 active. AID 624414; in the data active = activation above about 50%; inconclusive = mostly about 30% to 49%; note: 0% is about no effect
Target sequence (Q9GZU1 whole entry, looked up): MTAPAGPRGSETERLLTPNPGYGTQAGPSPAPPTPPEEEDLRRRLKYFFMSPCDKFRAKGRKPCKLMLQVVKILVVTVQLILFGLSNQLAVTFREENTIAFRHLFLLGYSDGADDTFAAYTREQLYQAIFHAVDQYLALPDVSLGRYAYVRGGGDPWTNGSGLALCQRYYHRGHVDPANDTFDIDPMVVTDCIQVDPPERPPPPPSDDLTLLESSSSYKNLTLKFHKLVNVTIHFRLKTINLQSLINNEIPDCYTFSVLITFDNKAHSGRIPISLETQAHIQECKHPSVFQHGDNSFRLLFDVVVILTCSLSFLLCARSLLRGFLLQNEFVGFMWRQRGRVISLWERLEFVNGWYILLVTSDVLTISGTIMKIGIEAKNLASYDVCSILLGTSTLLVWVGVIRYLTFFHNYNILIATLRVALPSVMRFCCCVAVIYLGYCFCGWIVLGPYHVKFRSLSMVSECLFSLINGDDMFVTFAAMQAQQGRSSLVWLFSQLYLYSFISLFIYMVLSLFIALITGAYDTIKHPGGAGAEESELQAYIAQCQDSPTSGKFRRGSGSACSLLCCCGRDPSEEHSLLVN
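Agonist activity was taken from a 110 s kinetic Ca2+ dye read on the FDSS after pinning compounds onto TRPML1-DL cells. The cells were seeded at 1,500/well with Tet inducer, incubated about 16 h, then dye-loaded at room temperature.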
TRPML1 inh = blocks the human TRPML1 channel. Q9GZU1. TRPML1-inducible cells, Ca2+ dye fluorescence, FDSS; stronger effect = lower value; inhibition of EC80 agonist-evoked calcium signal. activity change, negative = inhibition, % (concentration not given with the values). 0.02% of 390,000 active. AID 624415; in the data active = activity change below about -50%; inconclusive = between about -30% and that limit;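 note: stimulus is agonist 54-4 at its EC80 concentration; % is set by controls: 0 for no effect and ±100 for the full control effect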
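Calcium fluorescence in TRPML1-DL cells induced overnight with Tet: a 110 s read after compound pin addition, then a 110 s antagonist read after challenge with 54-4 at 4 uM final (EC80).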
TRPV1 agonist = activates the human vanilloid receptor TRPV1; Q8NER1; TRPV1-expressing cells, Fluo-8 calcium influx, agonist mode; activation, % at 8.33 µM; 0.19% of 320,000 active; AID 540275; in the data active = activation above about 80%; inconclusive = between about 30% and that limit; note: 0% is about no effect
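Fluo-8 calcium influx in TRPV1-expressing cells, kinetic read (ex 480/em 520 nm). Compound added and read 3 min for agonist activity, followed by capsaicin at EC20 final and 2 min further read for enhancement.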
TRPV1 potentiator = human TRPV1 potentiation; potentiation, % at 8.33 µM; AID 540277; Q8NER1; TRPV1-expressing cells, Fluo-8 calcium influx, capsaicin EC20 potentiation; 0.02% of 320,000 active; in the data active = potentiation above about 80%; inconclusive = between about 30% and that limit; note: 0% is about no effect
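Cells expressing TRPV1 were dye-loaded with Fluo-8 and read kinetically: 10 s baseline, 3 min after compound (agonist portion), then 2 min after EC20 capsaicin (allosteric enhancer portion). Calcium-bound dye fluorescence at 480/520 nm.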
Starred values were filed as active, the others as inactive; ? = inconclusive; nt = not tested or not shown. A selection: hits, their analogues and other compounds. The true share with any hit is near 0.31%.

SMILES | TRPML1 agonist | TRPML1 inh | TRPV1 agonist | TRPV1 potentiator
COc1ccc(CNC(=O)CCCn2c(=O)c3cccn3c3ccc(F)cc32)cc1OC | 5.3 | 3.6 | nt | nt
CCCCn1nnnc1C(c1ccccc1)N1CCN(Cc2c(F)cccc2Cl)CC1 (configuration not stated) | 57.3* | nt | nt | nt
Cc1nc(C)c(-c2ccc(SCC(=O)Nc3ccc(Br)cc3)nn2)s1 | 3.8 | 31.8 | nt | nt
Cc1cccc2c(C(O)c3cn(C)c4ccccc34)c[nH]c12 (configuration not stated) | 1.4 | nt | nt | nt
CCOc1ccc(OCC)c(NC(=O)CN(C)S(=O)(=O)c2ccc3[nH]c(=O)oc3c2)c1 | 1.7 | 18.6 | nt | nt
Cc1ccc(C2C(C#N)=C(N)SC(N)=C2C#N)c(C)c1 | 64.4* | 0.7 | -1.3 | 25.1
Cc1cccc(N2C(=O)c3cccc4c(N(C)CCO)ccc(c34)C2=O)c1 | 76.6* | -1.4 | 1.1 | 0.2
Nc1ccc2c3c(cccc13)C(=O)N(c1ccccc1)C2=O | 93.6* | -3.4 | -2.1 | 1.9
CCOc1ccc(OCCOCCNCCOC)cc1 | 59.8* | -24.9 | 1.8 | 2.6
CCOC(=O)c1cn(Cc2ccccc2)c2cc(C)nn2c1=O | -0.3 | 7.3 | 3.1 | -8.4
CCCC(=O)N1CCN(c2nc(CC(C)C)c3c(c2C#N)CCC3)CC1 | 2.2 | 28.7 | 83.2* | -22.7
CCc1noc(-c2ccc(N3CCC(C)CC3)c([N+](=O)[O-])c2)n1 | -0.1 | 72.7 | nt | nt
Cc1cc(C)nc(/N=C(\N)Nc2ccc(SC(F)F)cc2)n1 | 54.0* | -13.2 | 16.0 | -21.9
CN(C)c1c(Cl)cc(/C=C/c2ccnc3ccccc23)cc1Br | -0.9 | nt | nt | nt
CC(=O)NC1CCCc2c1cnn2-c1ccc(C(C)(C)C)cc1 (configuration not stated) | -0.6 | -14.6 | ? | -9.7
Cc1cc(CNC(=S)Nc2ccc(Br)cc2Cl)nn1C | 1.0 | 18.7 | 94.4* | -21.9
Cc1noc(/C=C/c2cccs2)c1S(=O)(=O)N1CCC(C(=O)NCc2ccccc2Cl)CC1 | -0.1 | 13.1 | nt | nt
CC(=O)Nc1sc(N/N=C/c2ccccc2)nc1-c1ccc(C)cc1 | -0.4 | 18.3 | 3.8 | 3.4
O=C(Nc1cccnc1)c1ccc(-c2ccccc2)cc1 | 0.3 | 4.9 | 87.5* | -2.4
Cc1ccc(-n2ncc(C(=O)N3CCN(C4CCCCC4)CC3)c2C2CCN(C(=O)OC(C)(C)C)CC2)cc1C | 69.2* | -15.3 | nt | nt
N/C(=N\OC(=O)c1ccc(Cl)cc1)c1nonc1N | 1.1 | 16.1 | 80.6* | -1.4
O=C(c1cc(COc2ccc(F)cc2Cl)on1)N1CCC(c2ccncc2)CC1 | 0.9 | 33.6 | 85.6* | 5.5
Cc1ccc(S(=O)(=O)N2CCN(c3nc(-c4ccc(CN5CCNCC5)s4)nc4ccccc34)CC2)cc1 | -0.6 | nt | nt | nt
O=C(N/N=C/c1ccc2c(c1)OCO2)c1ccc2c(c1)OCO2 | -0.8 | 32.9 | ? | 1.5
COc1cccc(CNC(=O)CCCn2ccc3cc(S(=O)(=O)N4CCCC4)ccc32)c1 | 1.7 | -4.2 | ? | -2.3
SMILES | TRPML1 agonist | TRPML1 inh | TRPV1 agonist | TRPV1 potentiator
C/C(=N/NC(=O)c1ccncc1)c1ccc(NC(=O)c2ccc(Cl)cc2Cl)cc1 | -0.3 | 18.8 | -2.3 | -10.7
Cc1cc(C)nc(/N=C(\N)Nc2ccc(F)c([N+](=O)[O-])c2)n1 | 74.6* | -13.2 | nt | nt
O=C(/C=C/c1ccc(F)cc1)Nc1ccc2[nH]c(=O)[nH]c2c1 | 0.1 | 8.4 | 83.1* | 0.3
CCN1CCc2c(sc(NC(=O)Nc3ccc(Cl)c(Cl)c3)c2C(N)=O)C1 | 80.8* | -17.1 | 81.8* | 14.5
COCCNC(=O)Cc1ccc(F)cc1 | -0.2 | -4.9 | -1.3 | 8.5
COc1cc(/C=C/C(=O)Nc2ccc3[nH]c(=O)[nH]c3c2)cc(OC)c1OC | 0.0 | -5.4 | -13.7 | -0.8
O=C(Nc1ccc2[nH]c(=O)[nH]c2c1)Nc1ccc(F)cc1F | -0.7 | -2.6 | ? | 23.0
Cc1c(Cn2cnc3c(cnn3C(C)(C)C)c2=O)cccc1C(F)(F)F | 1.1 | 11.9 | nt | nt
CCN(CC)S(=O)(=O)c1ccc(/C=C/C(=O)Nc2ccc(N3CCOCC3)cc2)cc1 | -0.7 | -9.4 | 90.0* | -18.5
COc1cc(/C=C(\C#N)c2nc3ccccc3n2C)cc(OC)c1O | 59.5* | -21.9 | 25.2 | ?
CSc1cccc(N2C(=O)N(CC(=O)NCc3ccccc3Cl)c3ccccc3S2(=O)=O)c1 | 1.1 | 4.7 | nt | nt
CN(C)c1ccc(/C=C/c2cccc3cc4ccccc4nc23)cc1 | 0.4 | nt | nt | nt
CC(=O)c1cc2c(cc1N/C(=N/S(=O)(=O)c1ccc(F)cc1)c1ccccc1)OCO2 | -0.3 | -6.4 | nt | nt

High-throughput results from PubChem.
